Bioassay records as filed in PubChem.
The list is not random: actives were taken first. Their share in the collection is about 12%.
SARS PLpro yeast – qHTS of Yeast-based Assay for SARS-CoV PLP | S. cerevisiae expressing SARS-CoV PLpro, growth rescue | Potency, µM (series often up to 32.9 µM), actives largely listed as activators | 330,000 compounds, 0.19% hits; note: nearly all actives have a fitted effect of over 55% in size
Shiga toxin inh – A qHTS for Small Molecule Inhibitors of Shiga Toxin. AID 2315, 2010. Vero cells, Shiga toxin protein synthesis inhibition reporter. inhibition, % at 38.7 µM. 290,000 compounds, 9.2% hits; in the data active = inhibition mostly above about 28%, no sharp cut-off; inactive = mostly below about 43%
NS1 inh – qHTS Assay for Inhibitors of Influenza NS1 Protein Function; Potency, µM (titrated, usually from 46.1 µM); 270,000 compounds, 0.4% hits; note: actives are rising curves; nearly all actives have a fitted effect of over 50% in size
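Read-out: OD600 growth recovery of NS1-expressing budding yeast. Cells grown overnight at 30C in -URA glucose medium, washed, resuspended and diluted 1:100 in 2% galactose assay medium, pH 6.0. Same strain lacking NS1 served as positive control.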
CHX counter – Cycloheximide Counterscreen for Small Molecule Inhibitors of Shiga Toxin; max response, %; 300,000 compounds, 12% hits; cell reporter, cycloheximide protein synthesis inhibition counterscreen; in the data active = max response mostly above about 13%, no sharp cut-off; inactive = mostly below about 14%; note: read at 38.3 µM for the half of the compounds with a filed dose
Hits are given with their value; . = inactive; ? = inconclusive; / = no result given; + = active, no number. Unless noted, calls come from the whole dose curve.

SMILES	SARS PLpro yeast	Shiga toxin inh	NS1 inh	CHX counter
O=C1NC2(Nc3ccccc31)C(=O)Nc1ccccc12 (configuration not stated)	.	59	?	24
CC(=O)Nc1ccc(-n2cc(-c3ccccc3)[nH]c2=S)cc1	.	.	/	.
Cc1cc(SCC(=O)N(C)CC(=O)Nc2ccc(F)cc2)nc2ccccc12	.	.	.	.
Cc1ccc(S(=O)(=O)c2nc(-c3ccccc3Cl)oc2N(C)C)cc1	.	86	.	57
O=C(Nc1nnc(CC(=O)N2CCOCC2)s1)C1COc2ccccc2O1 (configuration not stated)	.	.	.	.
COc1ccccc1CNC(=O)COC(=O)c1ccc(N2CCCC2=O)cc1	.	/	/	/
CCC(=O)N(Cc1cc2cc(OC)ccc2[nH]c1=O)c1ccc(C)cc1	.	/	.	.
Cn1cccc1C(=O)NC(=O)COC(=O)C12CC3CC(CC(O)(C3)C1)C2	.	53	.	43
O=C(Nc1ccccc1)N1CCSc2cc(Cl)ccc21	.	.	.	.
O=C(N/N=C\c1cccnc1)c1ccccc1O	.	33	.	23
COc1ccc(Nc2ncnc3c2cnn3-c2ccccc2)cc1OC	.	.	.	.
O=C(Nc1cccc(C(F)(F)F)c1)c1cc(-c2ccco2)on1	.	.	.	.
CCCOC(=O)c1ccc(NC(=O)c2ccc(Br)o2)cc1	.	52.3	.	56.3
Cc1c(C)c(C)c(CC2(C)CSC2)c(CC2(C)CSC2)c1C	/	/	.	/
C=CCn1c(=NC(=O)C2CC2)sc2cc(NC(C)=O)ccc21	.	.	.	27.7
Cc1ccc(O)c(C2=Nc3ccccc3N=C(c3ccco3)C2)c1	.	.	.	23.8
O=C(/C=C/c1ccco1)Nc1ccc2c(c1)OCCO2	.	69	/	30
Cn1c(=O)n(CC(=O)OCc2ccccc2)c(=O)c2c1nc1n2CCCN1C1CCCCC1	/	/	.	/
CC1=NN(c2ccccc2)C(=O)C1N=Nc1ccc(N)cc1 (configuration not stated)	.	80	.	55
Cc1ccnc(NC(=O)c2cccc([N+](=O)[O-])c2C)c1	.	.	/	.
COc1cccc(NC(=O)NC(=O)c2c(C)cc(Cl)nc2Cl)c1	.	.	.	.
O=C(N/N=C/c1ccc([N+](=O)[O-])s1)c1ccccc1	.	.	/	20
CCCOc1ccc(C(=O)CCCC(=O)c2ccc(OCCC)cc2)cc1	.	.	.	.
Cc1ccc(-c2cc3nn(-c4ccccc4)c(N)c3c(=O)o2)cc1	.	75.6	.	40.2
C=C1C(=O)O[C@H]2C[C@]3(C)C([C@@H](OC(=O)/C(C)=C/C)[C@H]12)[C@](C)(O)CC[C@H]3O (some centres not stated)	.	.	.	30
SMILES	SARS PLpro yeast	Shiga toxin inh	NS1 inh	CHX counter
CC(C)(C)c1cc(NC(=O)c2cccnc2)no1	.	.	.	31
CSCCCNC(=O)c1ccc(OC2CCN(CCc3ccccc3)CC2)cc1	.	93	.	31
CCn1c(NCc2ccc(OC)cc2)nc2ccccc21	.	23	.	12
CCCCCOCC1CC(C/C(C)=N/NC(N)=S)C(=O)O1 (configuration not stated)	.	.	.	.
CNC(=O)c1cc2ccc(OC)cc2oc1=O	.	.	.	12.2
CN(C)S(=O)(=O)N(CC(=O)N(Cc1ccccc1)Cc1ccccc1)c1ccccc1	.	.	.	.
Clc1ccccc1Nc1ncnc(-n2cccc2)n1	.	131	.	62
CN(Cc1cc(C(C)(C)C)cc(Br)c1O)Cc1cc(C(C)(C)C)cc(Br)c1O	/	/	.	/
Cc1[nH][nH]c(=O)c1N=Nc1ccccc1Cl	.	56	.	22
COc1ccc(/C=N\NC(=O)C2COc3ccccc3O2)cc1O (configuration not stated)	.	62	.	20
CCN(CC)S(=O)(=O)c1ccc2c(c1)c(=O)c(C(=O)NCCc1ccccc1)cn2C	.	.	.	.
O=C(CSc1ccc2ccccc2c1)Nc1ccc(S(=O)(=O)Nc2nccs2)cc1	.	.	.	.
CN(C)CC(=O)Nc1ccc(Oc2ccc(Cl)cc2)cc1	.	.	.	.
Fc1cccc(Cl)c1CSc1nnc(-c2ccncc2)o1	.	57	.	36
Cc1nc(SCCCSc2n[nH]c(C)n2)n[nH]1	.	.	.	.
COc1ccc(NC(=O)c2cc(-c3ccccc3Cl)no2)cc1	.	69	.	32
Cc1c(Cl)cccc1NC(=O)c1cc(-c2ccco2)on1	.	53.6	.	.
COc1cc(SC)ccc1C(=O)Nc1ccc(C)cc1C	.	106	.	47
CCOC(=O)c1cccc(-c2ccc(C=O)o2)c1	.	116	.	47
COc1ccccc1N(CC(=O)NCCSCc1ccc(C)cc1)S(=O)(=O)c1ccccc1	.	.	.	.
N#C/C(=C\c1cccnc1)C(=O)Nc1ccccc1	.	.	.	17.9
O=C(CCC(=O)N1CCOc2ccccc21)N1CCCCC1	.	.	.	.
Cc1ccc(/C=N/NC(=O)NC2CCCCC2)o1	.	41.5	/	20.9
CSCCC(NC(=O)c1ccccc1Br)C(=O)NCCCn1nc(C)cc1C (configuration not stated)	.	/	/	/
Cc1occc1C(=O)Nc1ccc([N+](=O)[O-])cc1Br	.	.	.	.
SMILES	SARS PLpro yeast	Shiga toxin inh	NS1 inh	CHX counter
CCCCc1ccc(NC(=O)c2cnccn2)cc1	.	61	/	37
O=C(N/N=C/c1ccsc1)c1cc2ccccc2o1	.	41.0	.	61.7
Cc1ccnn1-c1ccc(C(=O)N2CCCN(S(=O)(=O)c3ccc(F)cc3)CC2)cc1	.	/	/	/
CC(C)c1ccc(NC2CCCN(C(=O)CCN3Cc4ccccc4C3=O)C2)cc1 (configuration not stated)	.	.	.	.
Cc1nnc(NC2=NCCC2)o1	.	.	.	.
COc1cc(CO)ccc1OCc1ccc(Cl)nc1	.	149.5	.	51.0
CC(=O)NC1C(OCc2ccccc2)OC2COC(c3ccccc3)OC2C1OCC(=O)O (configuration not stated)	.	.	.	41
c1ccc(C(NCCNC(c2ccccc2)c2ccccc2)c2ccccc2)cc1	.	.	.	.
Cc1ccc(C(=O)NC(=C(Cl)Cl)S(=O)(=O)c2ccc(Cl)cc2)cc1	.	87.2	.	47.8
Cc1nn(-c2cccc(C(F)(F)F)c2)c(Cl)c1/C=N/Nc1cccc(C(=O)O)c1	.	+	.	106
O=C(N/N=C/c1ccc(O)cc1)/C(=C/c1ccccc1)CCO	.	.	.	14.0
c1ccc(SCCN2CCc3ccccc3C2)cc1	.	.	.	27
COc1cc(CNCc2ccco2)ccc1OCc1ccccc1	.	61.4	.	32.8
S=C(NCCN1CCOCC1)Nc1ccc(-c2nc3ccccc3[nH]2)cc1	.	177	/	28
O=C(COC(=O)c1n[nH]c2ccccc12)c1cccc(Br)c1	.	.	.	18.4
O=C(Cc1cccs1)Nc1nc2ccccc2s1	.	111	.	30
CCc1c(C)nc(SCC(=O)N2CCCCC2)[nH]c1=O	.	.	.	.
CCCOC(=O)c1ccc(NC(=O)COC)cc1	.	50	.	.
CNc1cc([N+](=O)[O-])ccc1N/C=C/C(=O)c1cccs1	.	107	.	33
Cc1ccccc1/C=N/Nc1nc2ccccc2c(=O)n1O	.	75	.	20
